Rows were chosen to be rich in hits. Some 2.7% of all compounds tested hit in one or more screens of this group.
KLK7 zymogen act: proKLK7 (human) activation, primary screen | P49862 | 370,000 tested, 0.9% active | purified proKLK7, EDANS-DABCYL substrate fluorescence; 100% is mature enzyme control, 0% vehicle | activation, % at 7 µM;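 active means activation above the mean of all tested compounds plus 3 SD, computed per campaign excluding outliers beyond control limits, cut at about 13% in these data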
FAS-TE inh: inhibitors of human fatty acid synthase thioesterase domain; 360,000 tested, 0.67% active; AID 602261; recombinant FAS-TE, OMFH fluorogenic substrate, fluorescence endpoint; inhibition, % at 15 µM;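 active means compounds whose normalised, plate-corrected inhibition of enzyme fluorescence in the single-dose primary screen is 50% or more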
Target sequence (P49327 whole entry, looked up, the tested form may be a part): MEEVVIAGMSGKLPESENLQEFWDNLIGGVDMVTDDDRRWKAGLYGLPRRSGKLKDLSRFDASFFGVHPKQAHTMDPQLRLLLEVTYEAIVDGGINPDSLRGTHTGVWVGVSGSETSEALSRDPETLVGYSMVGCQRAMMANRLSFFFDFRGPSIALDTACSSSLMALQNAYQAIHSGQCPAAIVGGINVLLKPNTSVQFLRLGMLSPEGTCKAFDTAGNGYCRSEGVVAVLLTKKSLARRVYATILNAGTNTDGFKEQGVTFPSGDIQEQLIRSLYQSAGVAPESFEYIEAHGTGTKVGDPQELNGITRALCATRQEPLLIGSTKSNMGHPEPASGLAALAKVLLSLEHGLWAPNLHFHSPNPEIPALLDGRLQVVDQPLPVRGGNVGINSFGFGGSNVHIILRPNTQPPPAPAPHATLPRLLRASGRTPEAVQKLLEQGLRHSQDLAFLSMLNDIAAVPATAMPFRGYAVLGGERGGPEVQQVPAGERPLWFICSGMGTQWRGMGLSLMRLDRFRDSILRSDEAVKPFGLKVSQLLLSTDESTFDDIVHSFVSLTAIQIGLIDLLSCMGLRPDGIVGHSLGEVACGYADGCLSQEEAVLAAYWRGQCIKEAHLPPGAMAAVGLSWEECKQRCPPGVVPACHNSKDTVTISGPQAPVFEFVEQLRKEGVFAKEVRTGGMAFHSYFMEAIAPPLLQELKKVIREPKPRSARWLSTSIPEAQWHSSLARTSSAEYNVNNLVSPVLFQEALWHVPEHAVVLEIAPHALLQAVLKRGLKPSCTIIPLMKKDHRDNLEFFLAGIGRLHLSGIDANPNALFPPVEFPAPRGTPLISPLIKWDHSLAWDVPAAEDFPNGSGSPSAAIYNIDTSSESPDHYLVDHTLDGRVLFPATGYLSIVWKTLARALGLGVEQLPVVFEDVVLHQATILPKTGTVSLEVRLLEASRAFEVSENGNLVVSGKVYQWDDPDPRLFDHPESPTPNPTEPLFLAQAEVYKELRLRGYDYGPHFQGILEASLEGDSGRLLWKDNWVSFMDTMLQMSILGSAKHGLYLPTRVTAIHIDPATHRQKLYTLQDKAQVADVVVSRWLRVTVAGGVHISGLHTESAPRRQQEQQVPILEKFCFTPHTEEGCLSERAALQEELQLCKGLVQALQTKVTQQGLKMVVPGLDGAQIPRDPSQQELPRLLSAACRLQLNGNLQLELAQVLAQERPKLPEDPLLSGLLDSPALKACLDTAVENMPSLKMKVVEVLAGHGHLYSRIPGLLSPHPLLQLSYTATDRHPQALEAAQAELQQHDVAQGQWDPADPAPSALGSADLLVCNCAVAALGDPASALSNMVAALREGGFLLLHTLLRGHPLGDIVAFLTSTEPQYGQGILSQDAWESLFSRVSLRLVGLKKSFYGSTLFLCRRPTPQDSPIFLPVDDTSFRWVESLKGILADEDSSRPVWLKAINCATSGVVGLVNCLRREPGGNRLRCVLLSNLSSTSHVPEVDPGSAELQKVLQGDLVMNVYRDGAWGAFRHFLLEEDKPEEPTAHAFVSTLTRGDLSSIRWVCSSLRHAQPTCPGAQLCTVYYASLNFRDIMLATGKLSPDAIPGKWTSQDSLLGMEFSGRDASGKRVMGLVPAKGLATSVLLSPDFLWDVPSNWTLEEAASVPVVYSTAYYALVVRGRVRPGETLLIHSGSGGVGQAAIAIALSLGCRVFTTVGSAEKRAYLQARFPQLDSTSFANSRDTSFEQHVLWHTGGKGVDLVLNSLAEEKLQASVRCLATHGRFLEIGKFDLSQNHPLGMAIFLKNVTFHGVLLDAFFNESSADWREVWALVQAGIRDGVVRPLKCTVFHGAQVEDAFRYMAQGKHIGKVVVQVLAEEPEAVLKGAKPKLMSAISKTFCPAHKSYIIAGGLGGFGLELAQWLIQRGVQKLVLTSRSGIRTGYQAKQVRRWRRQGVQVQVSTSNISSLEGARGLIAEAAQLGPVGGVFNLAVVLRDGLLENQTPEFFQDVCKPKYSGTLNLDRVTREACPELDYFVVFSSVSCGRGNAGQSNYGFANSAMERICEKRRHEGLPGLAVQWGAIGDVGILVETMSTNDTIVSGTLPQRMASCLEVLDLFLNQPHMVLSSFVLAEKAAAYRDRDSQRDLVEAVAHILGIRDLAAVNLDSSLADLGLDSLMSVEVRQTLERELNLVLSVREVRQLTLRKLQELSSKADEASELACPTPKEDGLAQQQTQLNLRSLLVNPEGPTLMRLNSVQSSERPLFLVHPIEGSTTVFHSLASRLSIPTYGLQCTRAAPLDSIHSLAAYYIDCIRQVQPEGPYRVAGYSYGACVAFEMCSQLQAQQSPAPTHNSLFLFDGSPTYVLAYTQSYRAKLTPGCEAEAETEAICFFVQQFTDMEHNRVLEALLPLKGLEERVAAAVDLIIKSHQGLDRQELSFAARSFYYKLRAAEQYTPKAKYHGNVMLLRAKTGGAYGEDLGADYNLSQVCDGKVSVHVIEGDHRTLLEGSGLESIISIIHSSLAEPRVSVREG
Neddylation inh: cullin neddylation inhibition; P61081+Q13564; TR-FRET cullin neddylation, biochemical; calls only at 25 µM; 360,000 tested, 0.58% active; AID 651699; in the data active means inhibition above about 36%
PfG6PD inh: PfG6PD (Plasmodium falciparum) enzyme inhibition; PfGluPho enzyme, NADPH resazurin-diaphorase fluorescence; inhibition, % at 20 µM; 350,000 tested, 0.78% active;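 active means inhibition reaching at least a set limit at 20 µM in the primary screen, cut at about 59% in these data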
FAS-TE conf: FAS thioesterase (human) inhibition, confirmation | 2,300 tested, 45% active | AID 624325 | inhibition, % at 15 µM | recombinant FAS-TE, OMFH fluorogenic substrate, fluorescence | shares compounds with FAS-TE inh;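 active means compounds inhibiting the enzyme by at least 50% at 15 µM in any one of the replicates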
Each line names hits and unclear results; the compound was inactive in the other large screens (follow-up assays come after a bar, where shown).

NC(=O)[C@H]1CC2(CC(c3cccc(NC(=O)COc4ccc(Cl)cc4)c3)=NO2)CN1C(=O)C(c1ccccc1)c1ccccc1 (stereo not given in full)	FAS-TE inh 73.0 | FAS-TE conf inactive
COc1ccccc1N1CC(C(=O)Nc2cc(C(F)(F)F)ccc2N2CCCC2)CC1=O (stereo not given)	FAS-TE inh 63 | FAS-TE conf 65
C[C@@H]1CCCCO[C@H](CN(C)C(=O)Nc2cccc3ccccc23)[C@@H](C)CN([C@H](C)CO)C(=O)c2cc(NC(=O)c3ccccc3)ccc2O1	FAS-TE inh 77.9 | FAS-TE conf inactive
Nc1nc2ccccc2n1S(=O)(=O)c1ccc(Cl)cc1	none (no result: PfG6PD inh)
Nc1nc(N2C(=O)C3CC=CCC3C2=O)nn1-c1ccccc1 (stereo not given)	none
C/C(Cn1cnc([N+](=O)[O-])n1)=N\NC(=O)c1ccc(O)cc1O	none
COc1ccc(CN2C/C(=C/c3ccc(C)cc3)N3C(=O)C[C@@H](c4ccccc4)N=C23)c(OC)c1	none (no result: FAS-TE inh, Neddylation inh, PfG6PD inh)
COC(=O)[C@H]1C[C@@]2(N3CCCC3)c3ccccc3N[C@H]2N1S(C)(=O)=O	none (no result: FAS-TE inh, Neddylation inh, PfG6PD inh)
O=C(CN1CCN(c2ncc(C(F)(F)F)cc2Cl)CC1)NCCNc1ncc(C(F)(F)F)cc1Cl	FAS-TE inh 62.3 | FAS-TE conf inactive
Cc1ccc2cc3cc(C(=O)N4CC(C)CC(C)C4)oc3nc2c1 (stereo not given)	FAS-TE inh 82 | FAS-TE conf inactive
Cc1ccc(S(=O)(=O)N(C)C[C@H]2OCCCC[C@H](C)Oc3ccc(NC(=O)Nc4cccc5ccccc45)cc3C(=O)N([C@@H](C)CO)C[C@H]2C)cc1	FAS-TE inh 82.4 | FAS-TE conf inactive
C[C@H]1CCCN1c1cccc2c1S(=O)(=O)N(C1CC1)CCCO2	none (no result: FAS-TE inh, Neddylation inh, PfG6PD inh)
O=C(C(=O)N1CCN(C(=O)OCc2ccccc2)CC1)c1cccs1	none (no result: FAS-TE inh, PfG6PD inh)
Cn1c(=O)cc(SCC(=O)NCCC2=CCCCC2)c2cc(Cl)ccc21	FAS-TE inh 69 | FAS-TE conf inactive
O=C(NCc1ccc(C(=O)NC2CCCC2)cc1)c1cccc(Br)c1	none (no result: FAS-TE inh, Neddylation inh, PfG6PD inh)
COCCCNC(=S)N(CCCO)Cc1cc2cc3c(cc2[nH]c1=O)OCCO3	none
CC[C@@]12C(=O)N(c3cccc(Br)c3)C(=O)N1[C@H](c1ccc(Cl)cc1)[C@@H]1C(=O)N(C3CCCCC3)C(=O)[C@@H]12	FAS-TE inh 87 | FAS-TE conf inactive
C[C@@H]1CN([C@@H](C)CO)C(=O)c2cc(NC(=O)C3CCCCC3)ccc2O[C@@H](C)CCCCO[C@H]1CN(C)S(=O)(=O)c1ccc(Cl)cc1	FAS-TE inh 81.0 | FAS-TE conf inactive
COc1ccc(NC(=O)C(=O)N/N=C/c2cc(C)n(-c3cccc(Cl)c3Cl)c2C)c(OC)c1	FAS-TE inh 63.1 | FAS-TE conf inactive
CC1(C)CC2CC(C)(CN2S(=O)(=O)c2ccc(C(=O)Nc3ccc(S(=O)(=O)N4CCOCC4)cc3)cc2)C1 (stereo not given)	FAS-TE inh 58 | FAS-TE conf inactive
Cc1nn(Cc2ccc(F)cc2)c2sc(C(=O)Nc3ccc(N4CCOCC4)cc3N3CCOCC3)cc12	FAS-TE inh 51.8 | FAS-TE conf inactive
NS(=O)(=O)c1ccc(-c2ccc(/C=N/NC(=O)c3ccc([N+](=O)[O-])cc3)o2)cc1	none
O=C(/C=C/c1ccc(Cl)cc1Cl)N1CCN(c2ccc([N+](=O)[O-])c(N3CCOCC3)c2)CC1	FAS-TE inh 65 | FAS-TE conf inactive
O=C(/C=C/c1cccc([N+](=O)[O-])c1)NCCSCc1ccc(Cl)cc1Cl	FAS-TE inh 58.8 | FAS-TE conf 58.0
COC(=O)[C@]12CCCCC=C1N(Cc1ccccc1)C(=O)[C@H](CC(=O)N1CCN(C(=O)c3ccco3)CC1)C2	none (no result: PfG6PD inh)
Cc1csc(NC(=O)c2ccc(COc3cccc(F)c3)o2)n1	none (no result: FAS-TE inh, Neddylation inh, PfG6PD inh)
O=C(c1cc2cc3ccc(Cl)cc3nc2o1)N1CCCCCC1	FAS-TE inh 62 (no result: KLK7 zymogen act) | FAS-TE conf 41
Cc1cccc(Nc2nnc(SCC(=O)c3ccc(O)cc3O)s2)c1	none
Cc1[nH]n2c(=O)cc(-c3ccc([N+](=O)[O-])cc3)nc2c1-c1ccccc1	FAS-TE inh 59 | FAS-TE conf 77
